Screening results as filed in PubChem.
Only some compounds are listed: those with a hit (about 5.3% of all), similar ones and a draw of the others.
ALOX12 inhib – inhibitors of human 12-lipoxygenase (ALOX12) | P18054 | AID 1452 | purified 12-hLO, xylenol orange hydroperoxide absorbance | Potency, µM (titrated, usually from 57.1 µM), inactives show at the highest dose activity change, negative = inhibition, usual class: inhibitors | 150,000 compounds, 0.12% hits; note: potency is the fitted concentration of half-maximal effect; nearly all actives have a fitted effect of over 55% in size
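Hydroperoxide output read as Fe(III)-xylenol orange absorbance, 573-to-405 nm ratio, after 30 min reaction with 40 uM arachidonic acid. Enzyme: 150 nM purified human 12hLO, 15 min compound preincubation; 25 mM Hepes pH 7.0, room temperature.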
HPGD inh – HPGD (human) dehydrogenase inhibition | P15428 | purified HPGD, NADH fluorescence kinetic, PGE2 substrate | Potency, µM, without a hit: at the top dose activity change, negative = inhibition, usual class: inhibitors | 150,000 compounds, 4.3% hits | AID 894; active = well fitted inhibition curve with a large enough effect, not every such curve was filed as active; inconclusive = small, poorly fitted or top-dose-only effect, or another doubt; inactive = no such curve, though single readings can be large or run the other way; note: potency is the fitted concentration of half-maximal effect
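NADH formation kinetics: reaction with 30 uM PGE2 and 1 mM NAD+ (final), 20 nM enzyme, Tris-HCl pH 8 with Tween 20, after 15 min compound preincubation at room temperature. Fluorescence change, last versus first of five reads.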
15-hLO-2 inh – inhibitors of human 15-lipoxygenase 2 (ALOX15B). purified 15hLO-2, xylenol orange hydroperoxide absorbance. 110,000 compounds, 0.56% hits. O15296. Potency, µM (titrated, usually from 57.1 µM), for inactives: top-dose activity change, negative = inhibition, most hits filed as inhibitors; note: potency is the fitted concentration of half-maximal effect; nearly all actives have a fitted effect of over 60% in size
Target sequence (O15296 whole entry, looked up): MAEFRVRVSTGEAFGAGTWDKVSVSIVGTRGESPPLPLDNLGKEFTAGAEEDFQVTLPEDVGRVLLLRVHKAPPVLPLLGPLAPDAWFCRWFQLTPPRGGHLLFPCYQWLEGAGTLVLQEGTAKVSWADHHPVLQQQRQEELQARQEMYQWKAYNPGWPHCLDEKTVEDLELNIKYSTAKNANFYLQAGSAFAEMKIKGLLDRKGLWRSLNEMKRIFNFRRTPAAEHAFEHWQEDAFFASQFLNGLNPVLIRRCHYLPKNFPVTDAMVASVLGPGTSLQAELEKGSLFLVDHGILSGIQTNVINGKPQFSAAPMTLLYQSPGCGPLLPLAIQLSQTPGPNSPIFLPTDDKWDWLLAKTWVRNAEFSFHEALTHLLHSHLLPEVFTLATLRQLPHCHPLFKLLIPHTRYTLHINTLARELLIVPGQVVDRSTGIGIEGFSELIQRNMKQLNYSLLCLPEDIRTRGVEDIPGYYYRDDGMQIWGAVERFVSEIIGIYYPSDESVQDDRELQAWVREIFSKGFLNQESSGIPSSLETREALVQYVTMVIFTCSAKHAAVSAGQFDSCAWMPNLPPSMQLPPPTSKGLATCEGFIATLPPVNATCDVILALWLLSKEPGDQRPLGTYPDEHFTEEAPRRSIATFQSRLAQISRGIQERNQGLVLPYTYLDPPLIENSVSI
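Enzyme 50 nM, AA 45 uM, 25 mM Hepes pH 7.5 + 0.01% Triton X-100; cpd preinc 15 min RT, rxn 90 min RT; stop/detect with 200 uM XO + 300 uM Fe(II) in 50 mM H2SO4, 30 min; A573/A405.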
IMPase Li inh – cell-permeable IMPase inhibitors with lithium potentiation. CHO-M1 cells, IP1 TR-FRET (IP-One), carbachol + lithium. Potency, µM (highest dose often 59.4 µM), for inactives: at the top dose activity, negative = IMPase inhibition, hits mostly inhibitors. 210,000 compounds, 0.35% hits;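 note: IP1 builds up when IMPase is blocked and the TR-FRET signal falls; potency is the fitted concentration of half-maximal effect; plate controls were basal vehicle for no effect and high inhibitor control for full effect; nearly all actives have a fitted effect of over 50% in size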
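Steps: plate 2000 CHO-M1 cells per well and culture 16–30 h; add compound and lithium; incubate 30 min, 37C; add d2-IP1 tracer and Eu cryptate anti-IP1 antibody in lysis buffer; read after 10 min at room temperature.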
IMPase inh – IMPase inhibition in cells | P97697 | CHO-M1 cells, IP1 accumulation, HTRF TR-FRET ratio | inhibition (IP1 accumulation), % at 46.1 µM | 120,000 tested, under 10 active | AID 901; active = well fitted curve in the direction sought with a large enough effect in the signal ratio, not every such curve was filed as active; inconclusive = small, poorly fitted or top-dose-only effect, or a change in a side signal; inactive = no such curve, though single readings can be large or run the other way; the % refers to the signal ratio;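 note: cells stimulated with carbachol in lithium chloride buffer; plate controls were DMSO basal wells for no effect and reference inhibitor wells for full effect; higher means more IMPase inhibition seen as more IP1 and lower FRET ratio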
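Carbachol-driven Gq signalling in CHO-M1 cells (2000/well) generates IP1. Compounds that block IMPase raise IP1 and so reduce the FRET signal from Eu-anti-IP1 and d2-IP1 after a 10 min room-temperature lysis.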
PNC assembly inh – perinucleolar compartment assembly inhibition; 140,000 compounds, 3.1% hits; PC3M PTB-GFP, PNC prevalence imaging, 16 h; hits give low values; activity change (PNC), negative = inhibition, % at 10 µM; AID 2417;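 active = readout at or below -70, meaning at least 70% loss of cells showing the perinucleolar compartment, a nuclear body marking cancer cells; inconclusive = readout between -30 and a set limit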;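 note: plate controls were DMSO wells for no effect and camptothecin positive control wells for full effect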
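Read-out is percentage of cells bearing a perinucleolar compartment, from automated 20x imaging of fixed, Hoechst-stained PC3M PTB-GFP cells. Cells were seeded 4 h, then exposed 16 h to compound (23 nl of library stock) in duplicate plates.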
Active calls of the source: *; [ ] = remark or other dose. Unless noted, calls come from the whole dose curve; as a rule, active = well fitted curve in the direction sought with a large enough effect; inconclusive = small, poorly fitted or top-dose-only effect, or another doubt; inactive = no such curve, though single readings can be large; an effect the other way counts as inactive or inconclusive. Unless noted, % is set by controls: 0 for no effect and ±100 for the full control effect.

`O=C(CC12CC3CC(CC(C3)C1)C2)Nc1cccc2ncccc12` gave ALOX12 inhib 0%, HPGD inh -1%, 15-hLO-2 inh 10%, IMPase Li inh 43%[38.3 µM], IMPase inh 1 and PNC assembly inh inconclusive.
`CCCCNc1nc(C)nc2c1nc(-c1ccccc1)n2CCN1CCCCC1` gave ALOX12 inhib -5%, HPGD inh inconclusive, 15-hLO-2 inh 31% and IMPase Li inh -5%.
Screening Cn1c(-c2ccc(C(C)(C)C)cc2)n[nH]c1=S returned ALOX12 inhib -9%, HPGD inh inconclusive, 15-hLO-2 inh -5%, IMPase Li inh 23%[38.3 µM], IMPase inh 13 and PNC assembly inh -13.
Screening COc1ccc(CCNC(=O)c2ccc(Cl)c(S(=O)(=O)N(C)c3ccccc3)c2)cc1 returned ALOX12 inhib 0%, HPGD inh -15%, IMPase Li inh -6% and PNC assembly inh -89*.
Screening O=C(Cc1ccccc1[N+](=O)[O-])N1CCc2ccccc2C1 returned IMPase Li inh 3%.
For CCN(CC)S(=O)(=O)c1ccc(-c2nnc(SCC(=O)Nc3nc(C)cs3)o2)cc1 the results were ALOX12 inhib 9%, HPGD inh -8%, 15-hLO-2 inh 10%, IMPase Li inh -9%[38.3 µM], IMPase inh 2 and PNC assembly inh -106*.
O=[N+]([O-])c1cccc(-c2ccc(/C=N/n3c(-c4ccccc4)n[nH]c3=S)o2)c1 was read as ALOX12 inhib 2%, HPGD inh inconclusive, IMPase Li inh -8%, IMPase inh -1 and PNC assembly inh inconclusive.
For CO/N=C\c1cc(C(=O)c2ccc(Cl)cc2Cl)cn1C the results were IMPase Li inh 5%.
Screening CCc1nc(NC(C)C)c2oc3ccccc3c2n1 returned ALOX12 inhib -4%, HPGD inh -13%, 15-hLO-2 inh 11%, IMPase Li inh 9%[38.3 µM], IMPase inh 12 and PNC assembly inh -94*.
For COC(=O)N1CCC2(CC1)CN(C(=O)Nc1cccc(F)c1)C2 the results were ALOX12 inhib -1%, HPGD inh -12%, 15-hLO-2 inh -2% and IMPase Li inh 19%.
COC(=O)CSc1nc(-c2ccccc2)nc2ccc(F)cc12 was read as ALOX12 inhib 2%, HPGD inh -5%, 15-hLO-2 inh -3%, IMPase Li inh inconclusive, IMPase inh -16 and PNC assembly inh 8.
CCOC(=O)N1CCN(CCC(=O)Nc2cc(C)ccc2C)CC1 was read as IMPase inh -3.
COC(=O)c1c(NC(=S)NN2CCN(C)CC2)sc2c1CCC(C)C2 (stereo not drawn) was read as IMPase Li inh 20%.
For O=C(CSc1ncnc2c1oc1ccccc12)c1cccs1 the results were ALOX12 inhib -1%, HPGD inh -26%, 15-hLO-2 inh -6%, IMPase Li inh 13µM*, IMPase inh inconclusive and PNC assembly inh -5.
`CN(C)c1nc(N2CCN(c3ccccc3)CC2)c(C#N)c(=O)o1` gave ALOX12 inhib 3%, HPGD inh 16µM*, 15-hLO-2 inh 1%, IMPase Li inh 14%, IMPase inh -1 and PNC assembly inh -22.
Cc1ccc(Nc2cc(C)nc3ncnn23)c(Cl)c1 was read as ALOX12 inhib -1%, HPGD inh -7%, IMPase Li inh 1%, IMPase inh -6 and PNC assembly inh 26.
`Cc1oc(C(=O)Nc2ccc(C(=O)O)cc2)cc1COc1ccccc1` gave ALOX12 inhib -3%, HPGD inh 20µM*, 15-hLO-2 inh 0%, IMPase Li inh 17%[38.3 µM], IMPase inh 0 and PNC assembly inh inconclusive.
CN1CCN(C(=S)NCCc2ccccc2)CC1 was read as ALOX12 inhib 1%, HPGD inh -8%, 15-hLO-2 inh -9%, IMPase Li inh 4%, IMPase inh -3 and PNC assembly inh -82*.
For CNS(=O)(=O)c1cccc(C(=O)OCc2cc(Cl)cc3c2OCOC3)c1 the results were ALOX12 inhib -9%, HPGD inh -26%, 15-hLO-2 inh -4%, IMPase Li inh -4%[38.3 µM], IMPase inh 14 and PNC assembly inh -9.
For CCOC(=O)c1cnc(SC)nc1Oc1cccc(NS(=O)(=O)c2ccc(Cl)cc2)c1 the results were ALOX12 inhib 9%, HPGD inh -12%, IMPase Li inh 8%, IMPase inh 5 and PNC assembly inh -100*.
`COc1ccc2c(c1OC)C(=O)OC2Nn1cncn1` (stereo not drawn) gave ALOX12 inhib 4%, HPGD inh -26%, 15-hLO-2 inh -1%, IMPase Li inh 6%[38.3 µM], IMPase inh 3 and PNC assembly inh -94*.
Screening S=C(NCCc1ccccc1)NC1CCCCCC1 returned ALOX12 inhib inconclusive, HPGD inh -25%, 15-hLO-2 inh 25µM*, IMPase Li inh 3%, IMPase inh -5 and PNC assembly inh inconclusive.
`O=[N+]([O-])c1cccc(NC2=NCCC2)c1` gave IMPase Li inh 6%.
`CC1CCN(C(=S)NCCc2ccccc2)CC1` gave ALOX12 inhib 1%, HPGD inh -3%, 15-hLO-2 inh -4%, IMPase Li inh 27%[38.3 µM], IMPase inh -3 and PNC assembly inh 17.
For CCOC(=O)CN1C(=O)C(O)=C(C(C)=O)C1c1ccc([N+](=O)[O-])cc1 (stereo not drawn) the results were ALOX12 inhib 12%, HPGD inh -26%, 15-hLO-2 inh 6%, IMPase Li inh -11%[38.3 µM], IMPase inh 3 and PNC assembly inh -111*.
Screening Cc1ccc(-c2nnc3n2N=C(c2ccccc2)CS3)cc1 returned ALOX12 inhib -2%, HPGD inh -10%, IMPase Li inh 15%, IMPase inh 0 and PNC assembly inh 48.
`CCCc1cc(=O)[nH]c(SCc2cc(Cl)ccc2OC(F)F)n1` gave ALOX12 inhib -1%, HPGD inh 14µM*, 15-hLO-2 inh -13%, IMPase Li inh -8%[38.3 µM], IMPase inh 7 and PNC assembly inh 21.
`CC(=O)Nc1cc(C(=O)NCc2ccco2)ccc1Sc1ccc(Cl)cc1` gave ALOX12 inhib -2%, HPGD inh -10%, IMPase Li inh -5% and PNC assembly inh -103*.
`CC(C)=Cc1c(O)nc2ccccn2c1=O` gave IMPase Li inh -4%.
For O=C(CSc1nc(-c2ccc(F)cc2)[nH]c1-c1ccc(F)cc1)Nc1ccc2c(c1)OCO2 the results were IMPase inh -3.
CCOC(=O)c1cc2c(=O)n3ccccc3nc2n(C(C)C)c1=NC(=O)c1ccco1 was read as IMPase Li inh 4%.
